Source: the supplement of paper PMC10127200
Counter-ions that a name gives are not always drawn.

Key:
Assay in all cases: Euclidean distance of Cell Painting phenotypic profile (signed KS, 77 features) to DMSO centroid (dimensionless distance); higher = stronger phenotypic change vs DMSO (phenoactivity)
Details in all cases: 48 h; 5 or 10 uM (library dependent)
[1] = test system: 786-O
In short: (§1)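 Five cancer lines, together with a healthy fibroblast line, received library compounds for 48 h at a library-dependent 10 or 5 uM and 0.1% DMSO final. Harmony then derived 77 features from confocal 20X images (9 fields/well) of the stained cells, scoring each as a signed Kolmogorov-Smirnov statistic against same-plate vehicle wells. After plate-position correction, correlation weighting and replicate averaging at the top dose, phenoactivity was taken as each profile's Euclidean distance to the median vehicle profile.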

[2] = test system: A549
In short: as §1

[3] = test system: DU145
In short: as §1

[4] = test system: FB
In short: as §1

[5] = test system: HEPG2
In short: as §1

[6] = test system: OVCAR4
In short: as §1

| SMILES | Euclidean distance [1] | Euclidean distance [2] | Euclidean distance [3] | Euclidean distance [4] | Euclidean distance [5] | Euclidean distance [6] |
| --- | --- | --- | --- | --- | --- | --- |
| CC(C)(O)C(Cl)(Cl)Cl [Chlorobutanol] | 1.34 | 1.04 | 1.02 | 0.61 | 0.725 | 2 |
| N#Cc1ccc(N2CCC[C@@H]2[C@@H](O)C(F)(F)F)cc1C(F)(F)F [Ligandrol (LGD-4033. VK-5211)] | 1.52 | 1.1 | 0.95 | 1.1 | 0.87 | 1.15 |
| O=[N+]([O-])O[C@@H]1CO[C@H]2[C@@H]1OC[C@@H]2O [Isosorbide Mononitrate] | 1.15 | 1.13 | 0.879 | 0.9 | 0.868 | 0.962 |
| C/C(=C\c1csc(C)n1)[C@@H]1C[C@@H]2O[C@@H]2CCC[C@H](C)[C@H](O)[C@@H](C)C(=O)C(C)(C)[C@@H](O)CC(=O)O1 [Epothilone A] | 3.01 | 2.89 | 4.3 | 2.5 | 2.34 | 3.02 |
| CN(C)Cc1c[nH]c2ccccc12 [Gramine] | 1.2 | 0.885 | 1.29 | 0.772 | 0.674 | 1.45 |
| CN(C)NC(=O)CCC(=O)O [Daminozide] | 0.626 | 0.507 | 0.706 | 0.873 | 0.742 | 1.16 |
| COc1ccc2[nH]cc(CCN)c2c1 [5-Methoxytryptamine] | 0.978 | 0.912 | 0.758 | 1.38 | 0.952 | 0.882 |
| CN[C@@H]1[C@@H](O)[C@@H](O[C@@H]2[C@@H](O)[C@H](O[C@H]3O[C@H](CN)CC[C@H]3N)[C@@H](N)C[C@H]2N)OC[C@]1(C)O.CN[C@@H]1[C@@H](O)[C@@H](O[C@@H]2[C@@H](O)[C@H](O[C@H]3O[C@H]([C@@H](C)N)CC[C@H]3N)[C@@H](N)C[C@H]2N)OC[C@]1(C)O.CN[C@@H]1[C@@H](O)[C@@H](O[C@@H]2[C@@H](O)[C@H](O[C@H]3O[C@H]([C@@H](C)NC)CC[C@H]3N)[C@@H](N)C[C@H]2N)OC[C@]1(C)O [Gentamicin Sulfate] | 1.29 | 1.18 | 1.22 | 0.978 | 0.832 | 1.02 |
| NCC1(CC(=O)O)CCCCC1 [Gabapentin HCl] | 0.807 | 0.703 | 0.806 | 0.665 | 0.483 | 0.892 |
| C[C@]12CCC(=O)C[C@@H]1CC[C@@H]1[C@@H]2CC[C@]2(C)[C@@H](O)CC[C@@H]12 [Dihydrotestosterone(DHT)] | 1.54 | 0.944 | 0.925 | 0.775 | 0.429 | 0.677 |
| CN1[C@@H]2CC(O)C[C@H]1[C@@H]1O[C@@H]12 (stereo not given in full) [Scopine HCl] | 0.344 | 0.885 | 0.479 | 0.66 | 0.893 | 0.714 |
| Cc1ccccc1-n1c(CF)nc2ccc(N)cc2c1=O [Afloqualone] | 0.926 | 0.643 | 0.714 | 1.21 | 0.422 | 0.949 |
| Cc1cc(SCc2sc(-c3ccc(C(F)(F)F)c(F)c3)nc2C)ccc1OCC(=O)O | 0.634 | 1.17 | 0.823 | 1.08 | 2.24 | 0.807 |
| COc1cc([C@@H]2c3cc4c(cc3[C@H](O)[C@H]3COC(=O)[C@@H]23)OCO4)cc(OC)c1OC [Picropodophyllin (PPP)] | 3.35 | 2.64 | 4.34 | 2.74 | 3.95 | 3.14 |
| CN1[C@@H]2C[C@@H](OC(=O)[C@H](CO)c3ccccc3)C[C@H]1[C@@H]1O[C@@H]12 [Scopolamine HBr trihydrate] | 1.03 | 1.25 | 1.17 | 1.06 | 0.452 | 0.796 |
| Cc1cccc([C@H](C)c2c[nH]cn2)c1C [Dexmedetomidine] | 0.401 | 0.732 | 0.547 | 0.876 | 0.546 | 1.12 |
| CN1[C@@H]2CC[C@H]1C[C@@H](OC(=O)[C@H](CO)c1ccccc1)C2 [Hyoscyamine] | 0.984 | 0.92 | 0.681 | 0.505 | 0.646 | 1.31 |
| Nc1ccncc1 [4-Aminopyridine] | 1.38 | 0.626 | 0.961 | 0.938 | 0.429 | 0.946 |
| O=C(Oc1ccc([N+](=O)[O-])cc1)N1CCC(C(O)(c2ccc3c(c2)OCO3)c2ccc3c(c2)OCO3)CC1 | 1.24 | 1.34 | 1.4 | 1.86 | 1.15 | 1.12 |
| CC(CCc1ccccc1)NC(C)C(O)c1ccc(O)cc1 (stereo not given) [Nylidrin Hydrochloride] | 1.45 | 1.2 | 1.38 | 1.11 | 1.29 | 1.34 |
| CC(NC(C)(C)C)C(=O)c1cccc(Cl)c1 (stereo not given) [Amfebutamone HCl] | 1.4 | 1.06 | 0.536 | 1.05 | 0.846 | 1.45 |
| CC[C@@H](C(N)=O)N1CCCC1=O [Levetiracetam] | 1.07 | 1.76 | 0.591 | 1.12 | 0.604 | 1.81 |
| O=C(O[C@H]1C[N+]2(CCCOc3ccccc3)CCC1CC2)C(O)(c1cccs1)c1cccs1 [Aclidinium Bromide] | 1.15 | 1.13 | 1.29 | 0.774 | 0.61 | 1.23 |

| SMILES | Euclidean distance [1] | Euclidean distance [2] | Euclidean distance [3] | Euclidean distance [4] | Euclidean distance [5] | Euclidean distance [6] |
| --- | --- | --- | --- | --- | --- | --- |
| CN1[C@@H]2CC[C@H]1C[C@@H](OC(=O)C(CO)c1ccccc1)C2 (stereo not given in full) [Atropine sulfate monohydrate] | 0.718 | 0.691 | 0.677 | 0.688 | 0.719 | 1.53 |
| O=[N+]([O-])C(Br)(CO)CO [Bronopol] | 1.36 | 1.03 | 1.02 | 0.825 | 0.735 | 1.59 |
| COC(=O)C1=CCCN(C)C1 [Arecoline HBr] | 0.921 | 0.978 | 1.03 | 1.12 | 0.958 | 1.12 |
| C=CN1CCCC1=O.II [Povidone iodine] | 0.772 | 0.725 | 0.784 | 1.19 | 1.94 | 1.05 |
| COc1cc(-n2c(=S)[nH]c3ccccc3c2=O)c(Cl)cc1Cl [Mdivi-1] | 1.11 | 1.02 | 0.97 | 1.3 | 0.841 | 0.792 |
| O=c1[nH]c2ccccc2n1CCCN1CCC(n2c(=O)[nH]c3cc(Cl)ccc32)CC1 [Domperidone] | 1.75 | 1.18 | 2.1 | 1.14 | 0.776 | 1.67 |
| Cc1cc2c(C(C)C)c(O)c(O)c(C=O)c2c(O)c1-c1c(C)cc2c(C(C)C)c(O)c(O)c(C=O)c2c1O [Gossypol] | 2.34 | 2.66 | 0.576 | 1.05 | 0.654 | 1.74 |
| C=C(C)[C@@H]1[C@H]2OC(=O)[C@@H]1[C@]1(O)C[C@H]3O[C@]34C(=O)O[C@H]2[C@]14C [Picrotoxinin] | 1.37 | 1.86 | 0.846 | 0.954 | 0.815 | 1.26 |
| CC(C)NCC(O)c1ccccc1Cl (stereo not given) [Clorprenaline HCl] | 1.06 | 1.11 | 0.599 | 1.22 | 0.405 | 1.29 |
| CCC(COC(=O)c1cc(OC)c(OC)c(OC)c1)(c1ccccc1)N(C)C (stereo not given) [Trimebutine] | 0.93 | 0.4 | 0.604 | 0.704 | 1.26 | 0.747 |
| Cc1cccc(Cc2c[nH]cn2)c1C [Detomidine HCl] | 1.46 | 0.895 | 1.16 | 0.994 | 1.89 | 1.34 |
| O=c1c2ccccc2[se]n1-c1ccccc1 [Ebselen] | 1.37 | 1.48 | 1.01 | 1.16 | 0.769 | 1.42 |
| CC(C)OC(=O)[C@H](C)N[P@](=O)(CO[C@H](C)Cn1cnc2c(N)ncnc21)Oc1ccccc1 [Tenofovir Alafenamide (GS-7340)] | 1.71 | 1.16 | 1.44 | 1.85 | 2.92 | 1.58 |
| NC[C@H](CC(=O)O)c1ccc(Cl)cc1 [(R)-baclofen] | 1.58 | 1.05 | 0.675 | 1.01 | 0.87 | 1.1 |
| NC(=O)CN1CC(c2ccccc2)CC1=O (stereo not given) [Phenylpiracetam] | 1.05 | 1.45 | 0.789 | 0.956 | 0.413 | 1.3 |
| CC[C@@H](CO)NC(=O)[C@@H]1C=C2c3cccc4c3c(cn4C)C[C@H]2N(C)C1 [Methysergide Maleate] | 0.845 | 0.577 | 0.772 | 0.909 | 0.822 | 1.34 |
| CC[N+](C)(CC)CCOC(=O)C(O)(c1ccccc1)c1ccccc1 [Methylbenactyzine Bromide] | 0.693 | 0.883 | 0.575 | 0.967 | 0.532 | 1.45 |
| CC(=O)OCC1=C(C(=O)O)N2C(=O)[C@@H](N)[C@H]2SC1 [7-Aminocephalosporanic acid] | 1.45 | 0.819 | 1.16 | 1 | 0.55 | 0.832 |
| C[C@]12N[C@H](Cc3ccccc31)c1ccccc12 [MK-801 (Dizocilpine)] | 0.525 | 0.829 | 1.2 | 0.635 | 1.41 | 1.23 |
| C=C1[C@@H](C)[C@H]2[C@H](Cc3ccccc3)NC(=O)[C@]23[C@H](OC(C)=O)/C=C/[C@@](C)(O)C(=O)[C@@H](C)C/C=C/[C@H]3[C@@H]1O [Cytochalasin D] | 4.23 | 3.63 | 3.2 | 4.07 | 2.24 | 3.87 |
| CN1[C@@H]2C[C@@H](OC(=O)[C@H](CO)c3ccccc3)C[C@H]1[C@@H]1O[C@@H]12 [Scopolamine HBr] | 1.07 | 0.645 | 0.406 | 0.816 | 0.391 | 1.01 |
| CN1C(=O)COc2c(C(=O)NC3CN4CCC3CC4)cc(Cl)cc21 (stereo not given) [Azasetron HCl] | 0.735 | 0.632 | 0.582 | 0.666 | 0.533 | 0.74 |
